Screens (PubChem)
An excerpt weighted towards active compounds, which were near 16% of everything screened.
TDP1 cell noCPT: qHTS for Inhibitors of human tyrosyl-DNA phosphodiesterase 1 (TDP1): qHTS in cells in absence of CPT | DT40 Tdp1-/- hTDP1 cells, no CPT, ATP luminescence, 48 h | Potency, µM (series often up to 46.2 µM), without a hit: at the top dose activity change, negative = growth inhibition, usual class: inhibitors | 15% of 420,000 active | AID 686978, 2013; also: potency is read from the fitted curve at half-maximal effect; % is scaled to controls: 0 for no effect and ±100 for the full control effect; nearly all actives have a fitted effect of over 55% in size
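Luminescent ATP content (CellTiter-Glo) served as the growth readout. Knockout chicken DT40 cells expressing human TDP1 were exposed to compounds without camptothecin for a minimum 48 hr at 37 °C.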
miR-21 reporter: qHTS Assay for Modulators of miRNAs and/orActivators of miR-21. 340,000 tested, under 10 active. HeLa miR-21 FLuc reporter, luciferase, 48 h. Potency, µM (doses to about 38.3 µM), without a hit: at the top dose activity change, positive = activation, usual class: activators;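 also: % of control where 0% means no effect; miR-21 action dims this reporter so a rising signal means less miR-21 action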
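Compounds were titrated across several concentrations (up to approximately 40 uM) and incubated 48 hours with HeLa miR-21-FLuc reporter cells (miR-21 target sequence downstream of FLuc, endogenous miR-21). Readout was firefly luciferase luminescence after lytic detection reagent.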
TDP1 block: qHTS Assay for Inhibitors of Tyrosyl-DNA Phosphodiesterase (TDP1) | recombinant TDP1, AlphaScreen DNA substrate cleavage | Potency, µM (series often up to 130 µM), for inactives: top-dose activity change, negative = inhibition, actives largely listed as inhibitors | 0.28% of 350,000 active | AID 485290, 2010; also: potency is read from the fitted curve at half-maximal effect; % is scaled to controls: 0 for no effect and ±100 for the full control effect; nearly all actives have a fitted effect of over 40% in size
Target sequence (Q9NUW8 whole entry, looked up): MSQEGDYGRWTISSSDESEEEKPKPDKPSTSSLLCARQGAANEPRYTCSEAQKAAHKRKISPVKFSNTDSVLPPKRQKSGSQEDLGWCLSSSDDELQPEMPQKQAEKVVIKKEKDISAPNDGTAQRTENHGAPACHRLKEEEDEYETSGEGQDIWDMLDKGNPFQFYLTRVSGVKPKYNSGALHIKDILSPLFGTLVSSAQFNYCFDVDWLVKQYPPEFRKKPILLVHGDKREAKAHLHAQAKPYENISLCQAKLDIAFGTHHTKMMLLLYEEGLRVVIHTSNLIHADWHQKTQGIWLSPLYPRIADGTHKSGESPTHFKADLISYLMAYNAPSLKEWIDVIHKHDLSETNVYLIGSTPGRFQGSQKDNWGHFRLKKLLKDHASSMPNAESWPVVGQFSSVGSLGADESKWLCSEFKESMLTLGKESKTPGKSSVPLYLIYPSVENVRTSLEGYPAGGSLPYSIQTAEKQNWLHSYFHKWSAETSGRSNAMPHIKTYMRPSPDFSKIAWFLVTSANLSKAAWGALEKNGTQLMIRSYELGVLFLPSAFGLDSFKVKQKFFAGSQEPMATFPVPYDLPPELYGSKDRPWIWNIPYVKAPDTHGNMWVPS
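Here, a 5' biotin and 3' phosphotyrosine-FITC DNA oligonucleotide reports Tdp1 activity: intact substrate bridges AlphaScreen beads, while cleavage leaves a 3' phosphate and drops signal. All incubations at room temperature.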
uPA generation: qHTS for Inhibitors of Cell Surface uPA Generation | cell surface uPA generation assay, qHTS | 0.31% of 330,000 active | Potency, µM (top dose mostly 38.3 µM), for inactives: top-dose activity change, negative = inhibition, actives largely listed as inhibitors; active = well fitted inhibition curve with a large enough effect; inconclusive = small, poorly fitted or top-dose-only effect; inactive = no such curve, though single readings can be large or run the other way; tested in mouse RAW 264.7 cells; also: potency is read from the fitted curve at half-maximal effect; % is scaled to controls: 0 for no effect and ±100 for the full control effect; nearly all actives have a fitted effect of over 55% in size
TDP1 cell CPT: qHTS for Inhibitors of human tyrosyl-DNA phosphodiesterase 1 (TDP1): qHTS in cells in presence of CPT | chicken DT40 Tdp1-/-;hTDP1 cells + 20 nM CPT, ATP luminescence, 48 h | Potency, µM (titrated, usually from 46.2 µM), for the others: at the highest dose activity change, negative = growth inhibition, most hits filed as inhibitors | 12% of 420,000 active | AID 686979, 2013; also: potency is read from the fitted curve at half-maximal effect; % is scaled to controls: 0 for no effect and ±100 for the full control effect; nearly all actives have a fitted effect of over 55% in size
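Cell growth measured by CellTiter-Glo luminescence after a minimum 48 h, 37 C compound exposure with 20 nM CPT in Tdp1-knockout DT40 cells stably expressing hTDP1, seeded 400/well; qHTS titration format.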
Starred values were filed as active, the others as inactive; ? = inconclusive; . = not tested or not shown; [ ] = dose if it differs, or a comment. Unless noted, calls follow the shape of the dose curve; as a rule, active = well fitted curve in the direction sought with a large enough effect; inconclusive = small, poorly fitted or top-dose-only effect, or another doubt; inactive = no such curve, though single readings can be large; an effect the other way counts as inactive or inconclusive.

SMILES	TDP1 cell noCPT	miR-21 reporter	TDP1 block	uPA generation	TDP1 cell CPT
Cc1cc(C)c(C)c(S(=O)(=O)N2CCN(CC(=O)c3c(N)n(Cc4ccccc4)c(=O)n(C)c3=O)CC2)c1C	?	?	0.6%	?	?
CN(Cc1ccc2c(c1)CN(C(=O)c1cccc(N(C)C)c1)CCO2)Cc1cc(C2CC2)n[nH]1	23.1µM*	.	.	.	0.8%[9.04 µM]
CCCS(=O)(=O)NC(=O)C1(C)CCN(C(=O)c2cccc(OC(F)(F)F)c2)C1 (centres undefined)	1.7%	.	.	.	18.8%
O=C(NCc1ccccc1)C(=O)NCC(c1cccnc1)N1CCN(c2ccccc2)CC1 (centres undefined)	13µM*	-2.7%	-11.7%	.	16.4µM*
Cc1cc(C(=O)N/N=C/c2c(C)[nH]c3ccccc23)n[nH]1	-19.9%	-2.1%	5.2%	1.5%	15.5%
C[C@@H](C(=O)NC1CCCC1)N1C(=O)N2CCc3c([nH]c4ccccc34)[C@@]2(C)C1=O	?	8.7%	.	-4.5%	20.6µM*
O=C(NC(=S)N1CCN(c2ccc([N+](=O)[O-])cc2)CC1)c1ccccc1F	20.6µM*	-0.8%	7.1%	0.3%	?
CCCN1CNc2c(c(=O)[nH]c(=S)n2CCc2cc(C)ccc2C)C1	12.6µM*	.	-2.6%	.	?
COc1ccc(CN(C)C(=O)CCl)cc1	2.59µM*	?	1.3%	?	2.31µM*
COc1ccccc1/C=C1\CCCC2=C1Nc1nnnn1C2c1ccccc1OC (centres undefined)	11.6µM*	0.9%	-2.7%	-8.4%	11.6µM*
CC(C)CC1(C(=O)NCC2CC2)C=CCN1C(=O)c1ccccc1 (centres undefined)	.	.	0.9%	.	.
Cc1cccc(NC(=O)CN2CCN(C(=O)CN3C(=O)NC4(CC(C)CC(C)(C)C4)C3=O)CC2)c1C (centres undefined)	4.11µM*	.	.	-5.9%	20.6µM*
CCc1cccc(NC(=O)CSC2=Nc3ccccc3N=C(c3ccc(F)cc3)C2)c1	13µM*	24.4%	1.8%	.	20.6µM*
CC(C)(C)c1ccc(OCCNCc2ccccc2)cc1	?	-7.3%	.	-1.7%	?
CCOC(=O)[C@]12CCC=C1N(Cc1ccc3c(c1)OCO3)C(=O)[C@H](CC(=O)N1CCC(c3ccccc3)CC1)C2	16.4µM*	.	.	.	?
CC[C@@]12C(=O)N(c3ccc(C)cc3)C(=O)N1[C@H](c1ccc(Br)cc1)[C@@H]1C(=O)N(C(C)(C)C)C(=O)[C@@H]12	?	10.5%	.	?	7.31µM*
COc1ccc(OC)c(CNC(=O)c2cc3c(Cl)nc4ccccc4c3s2)c1	?	-0.6%	3.5%	.	?
CC(C)[C@H](NC(=O)c1ccccc1Br)C(=O)OCc1nc2ccsc2c(=O)[nH]1	-25.7%	.	.	-3.3%	-21.8%
COc1ccc(-c2nc3c4ccccc4ccn3c2C=O)cc1	-26.3%	-2.8%	4.8%	5.5%	-4.2%
CCc1nnc(NC(=O)CSc2nccn2-c2ccc(OC)cc2)s1	-9.4%	5.2%	5.5%	.	?
COc1ccccc1NC(=O)c1c(N=Cc2c(O)ccc3ccccc23)cnn1C	6.51µM*	2.8%	6.0%	1.6%	8.2µM*
Nn1c(SCc2cccc3ccccc23)nnc1-c1ccco1	?	-7.0%	3.9%	.	?
Cc1nc(N2CCOCC2)c2c(C)c(C(=O)Nc3ccc(F)cc3Cl)sc2n1	0.6%	-1.5%	-5.3%	-1.8%	-8.9%
COc1ccccc1C/C(N)=N/OC(=O)c1ccco1	-2.2%	-13.9%	7.4%	-16.6%	20.6µM*
COc1cc(CN2CC(C)OC(C)C2)cc(OC)c1 (centres undefined)	-16.2%	.	.	10.2%	-1.3%
SMILES	TDP1 cell noCPT	miR-21 reporter	TDP1 block	uPA generation	TDP1 cell CPT
O=C(O)C1CCN(S(=O)(=O)c2ccc(N3CCOCC3)c([N+](=O)[O-])c2)CC1	?	1.4%	-1.2%	4.8%	-4.4%
C=C1CSc2nc(=O)c3c(C)c(C)sc3n21	-1.1%	-2.5%	3.3%	3.1%	-0.4%
N#CC1=C(N)SC(N)=C(C#N)C1c1ccc([N+](=O)[O-])cc1	?	-2.5%	7.9%	-1.5%	14.6µM*
COC(=O)[C@]12CCCCC=C1N(Cc1ccco1)C(=O)[C@H](CC(=O)N1CCN(C(=O)c3ccco3)CC1)C2	?	.	.	.	-28.6%
CC(=O)N=C1SC2CS(=O)(=O)CC2N1c1cccc(Cl)c1Cl (centres undefined)	-8.7%	-5.2%	-3.8%	23.7%	0.2%
COc1c2c(nc3ccccc13)OC(C(C)(O)CO)C2 (centres undefined)	1.1%	-1.9%	2.5%	5.3%	11.1%
Cc1c(C(=O)N2CCN(c3ccccn3)CC2)sc2ncnc(N3CCN(c4ccccc4)CC3)c12	11.6µM*	.	.	0.9%	?
COc1ccc(C(C)=O)cc1CSc1nc2ccccc2c(=O)n1-c1ccccc1	?	-1.9%	0.0%	4.9%	?
COCCCNC(=O)c1sc2ncccc2c1-n1cccc1	-27.6%	-9.9%	3.0%	.	-27.3%
N#Cc1nc(COc2ccccc2)oc1N1CCC(Cc2ccccc2)CC1	?	-5.5%	10.8%	8.5%	?
CCCCOc1cccc(C(=O)Nc2cc(NC(=O)c3ccco3)ccc2OC)c1	20.6µM*	28.0%	9.7%	.	18.4µM*
COc1ccc(-c2nc(-c3cccnc3)no2)cc1	15.8µM*	-67.3%	.	?	?
OC[C@@H](O)[C@@H](O)[C@H](O)[C@@H](O)CO	-0.9%	.	.	3.2%	-7.2%
CCn1c(CC2C(=O)N(C)c3ccc(Br)cc32)nc2ccccc2c1=O (centres undefined)	1.46µM*	?	0.0%	.	5.17µM*
Cc1sc2c(c1C)c(=O)n(CCc1ccccc1)c(=O)n2Cc1cccc(F)c1	5.8µM*	-3.0%	-4.5%	.	?
COCCNC(=S)Nc1cccc2cnccc12	3.6%	0.4%	2.3%	0.1%	-24.0%
O=C(Nc1ccc(-c2cn3c(n2)SCC3)cc1)c1ccc2ccccc2n1	?	1.7%	2.5%	-6.9%	16.4µM*
CCc1ccc(NC(=O)CCNC(=O)Cn2ccc3ccccc3c2=O)cc1	-12.5%	-0.3%	.	-4.7%	2.7%
COc1cccc(NC(=O)c2nn(-c3ccc(C)cc3)c(=O)n(C)c2=O)c1	14.6µM*	-10.2%	5.3%	.	?
CC(C)CC(NC(=O)c1ccc(C#CC(C)(C)O)s1)C(=O)O (centres undefined)	-7.1%	-4.0%	1.2%	4.6%	0.0%
COc1cccc(Cn2c(=O)c(-c3cn(C)c4ccccc34)nc3cnc(N4CCNCC4)nc32)c1	20.6µM*	.	.	.	7.31µM*
CCN(CC)Cc1cc2[nH]c3c4ccc(Cl)cc4ncc3c2cc1OC	5.01µM*	?	.	10.8%	3.16µM*
COc1ccc(-n2nc(C(=O)c3cccs3)cc(-c3nc4ccccc4[nH]3)c2=N)cc1	5.8µM*	-8.6%	9.8%	-4.6%	5.8µM*
